Laboratory results reported in paper PMC12136788.
Changes are numbered by the printed parent chain. In all, about 24,000 sequences were measured (“enrichment r”: median about 0.99, highest 2% from about 3.7 on). The full list was thinned out, with the highest values kept by preference.

B1: 83879064_83879184_615_CDS_ENSMUSG00000030016_ENSMUST00000032088|mouse|control|control (ssRNA)
RNA: GGGAGUUCUACAGUCCGACGAUCUGGAGUUAUAUGAGACUCAUCAUCCCACCGACUACCAUGAGGCUUCCCCUUCUUUUGUUGUGCUUCAGGAAAAUCCAAUUUUUCUUUGGUUAAUCUUGGAUCGGUUCGGUGUUGAGUUACCAACAGAGGAUUGAGCAUCA
B2: chrX:20248820:20248821:+_ENSMUSG00000001924_ENSMUST00000001989|mus_mus|mus_mus_mus_hu_True|58_98 (ssRNA)
RNA: GGGAGUUCUACAGUCCGACGAUCGGCGAAGUCCGUCAUCACAAAGUCAGGUUCUGCCAGUGAGGCCACCAAGGAUUUAAAACUAAUCUUCUUAGGUACUUUGACCUGACUGACGAUGCCUCCACGGAUGUAGUCGGAGAAGUUCAACAGAGGAUUGAGCAUCA
B3: chr17:35253193:35253194:-_ENSMUSG00000024387_ENSMUST00000025246|mus_mus|FALSE|FALSE (ssRNA)
RNA: GGGAGUUCUACAGUCCGACGAUCGGCCUUUUCUUCCUUUAUUUCAUAUUCCCACCACAGUAACAAUUCCUUUAAUUUAAACUAAAAACCAUAGACUUCCUGAAAGGGUGGCAGCAGAGGAAUGGUGGUGUCACAGACAGAGGGCAACAGAGGAUUGAGCAUCA
B4: chr16:45382771:45382772:-_ENSMUSG00000022661_ENSMUST00000163230|mus_mus|mus_mus_mus_hu_True|18_18 (ssRNA)
RNA: GGGAGUUCUACAGUCCGACGAUCCUGGGUCAUGUUAUAAGACAAAUGGACAGGGAGGGCAUGCUUCUCAAAAAAUGUGAGCUAUUGUCUAAGACUAACAAUAUUUAUCUAGCUAUAUAAAAAUAAGAAAUGAAUAAGUUAAGACAACAGAGGAUUGAGCAUCA
B5: chr16:45382771:45382772:-_ENSMUSG00000022661_ENSMUST00000163230|mus_mus|mus_mus_mus_hu_True|18_58 (ssRNA)
RNA: B4 RNA with G80A, U84C, G86C
B6: chr16:45382771:45382772:-_ENSMUSG00000022661_ENSMUST00000163230|mus_mus|mus_mus_mus_hu_True|18_98 (ssRNA)
RNA: B4 RNA with A38G, A39G, A41C, A43C
B7: chr16:45382771:45382772:-_ENSMUSG00000022661_ENSMUST00000163230|mus_mus|mus_mus_mus_hu_True|18_48 (ssRNA)
RNA: B4 RNA with U87A
B8: chr16:45382771:45382772:-_ENSMUSG00000022661_ENSMUST00000163230|mus_mus|mus_mus_mus_hu_True|1_18 (ssRNA)
RNA: B4 RNA with G137A, U138C, U139A, A140U, A141U, G142A, A143C
B9: chr16:45382771:45382772:-_ENSMUSG00000022661_ENSMUST00000163230|mus_mus|mus_mus_mus_hu_True|1_48 (ssRNA)
RNA: GGGAGUUCUACAGUCCGACGAUCCUGGGUCAUGUUAUAAGACAAAUGGACAGGGAGGGCAUGCUUCUCAAAAAAUGUGAGCUAUUGACUAAGACUAACAAUAUUUAUCUAGCUAUAAAAAUAAGUUAAAUGAAUAAACAUUACCAACAGAGGAUUGAGCAUCA
B10: chrX:12734859:12734860:+_ENSMUSG00000031010_ENSMUST00000089302|mus_hu|motif|central (ssRNA)
RNA: GGGAGUUCUACAGUCCGACGAUCAUCACUGGCAGAGCCACGGACUACUUUCUUUGUGUGAAAUCCUGUAGUAAAGAGGAACCGGGCAGCAAGUUGAAUACUGAUCAUAGUGAUUUCUUCUGCUUCAGGCAACAGGUGAUCUUGCAACAGAGGAUUGAGCAUCA
B11: chr8:21961785:21961786:+_ENSG00000158863_ENST00000289921|hu_mus|FALSE|FALSE (ssRNA)
RNA: GGGAGUUCUACAGUCCGACGAUCCCAUGCAAAUGCCAAAGUGCAUUGAGUAUUGCCCAGCCUCUCAAACGAGUACAAAUCUCAAGUGUAGACCCACUCCACCAAGAUCUGCUCCUGUCCCACACCAGCACCCAUGUGUACUCACAACAGAGGAUUGAGCAUCA
B12: 131934741_131943559_139_3pUTR_ENSG00000108010_ENST00000331244|human|control|control (ssRNA)
RNA: GGGAGUUCUACAGUCCGACGAUCUUCUUUAGCUAACUCUGCCAUAACUUCGUUCAUCUGUGCACACUGUGGAGCCCAUGGUGCCCAGAAAUGGACCACAAGGAGGGACUUGGCUUUGAGGCGCAGCAGCUCCUCAAACUGCCCCAACAGAGGAUUGAGCAUCA
B13: 88753824_88753944_1043_CDS_ENSMUSG00000053333_ENSMUST00000065694|mouse|control|control (ssRNA)
RNA: GGGAGUUCUACAGUCCGACGAUCGGCAAAAUUACAGUCCUCCUUCCAGUCUAUGAUGCGGCAGAUGAACAGCGUGUUGGCAAAGUCUUUAGGUCGGGUCAUGAAGUCCUGGGGACAGUCCUUGAGAGGUACGUAAAUUCUAGGCAACAGAGGAUUGAGCAUCA
B14: chr5:108714581:108714582:-_ENSG00000198961_ENST00000361557|hu_hu|FALSE|FALSE (ssRNA)
RNA: GGGAGUUCUACAGUCCGACGAUCUGAAAGACCAGUGUAUGCCUCUGCCUCUCUGUUUUCCAACUCAAAUACUGUAUUGCCUAAUGAUUCCUGGUAUCUACUACCUUCCACGACUUCUGCAGAAAGUUGAAGAUGGUCAUUAUCCAACAGAGGAUUGAGCAUCA
B15: chr15:31520727:31520728:-_ENSMUSG00000022234_ENSMUST00000022842|mus_mus|FALSE|FALSE (ssRNA)
RNA: GGGAGUUCUACAGUCCGACGAUCAGUUUAUUCUUCAGAUUCUCCAGGCUUACGGAUGUCAUCAAUCUUCAGAAUCAUCCUAACCAUCUGGGUGGCAAGAGAGAUCUGCUGCUUUUUGCCAAUCAAGGUUUCUAUGACAUGCUGCAACAGAGGAUUGAGCAUCA
B16: 86370578_86370698_3324_CDS_ENSMUSG00000021244_ENSMUST00000021670|mouse|control|control (ssRNA)
RNA: GGGAGUUCUACAGUCCGACGAUCUGGCCUCACAAACACCCUGUCCCGGUUGCCUUCUCCUCUGUUCAUUUUCUCACGACUGUCUUCUCUUCUACCCAUCAUUUUAUCAUGGAAAUCUUCUUGCUUGACCAGACCUGGACCACGCAACAGAGGAUUGAGCAUCA
B17: chr7:26236612:26236613:-_ENSG00000122566_ENST00000356674|hu_mus|motif|central (ssRNA)
RNA: GGGAGUUCUACAGUCCGACGAUCAACAAACAGCUUCUUCACAGUCACAUGGGCUCCUGGUUUUCCAGACUCCUCUCUUGCGGCAGCACGUUUUGGCUCAACUACCCUGCCAUCAAUGGAAUGGGGCCUUGCAGCCAUGGCAGCCAACAGAGGAUUGAGCAUCA
B18: chr1:163117127:163117128:-_ENSG00000143248_ENST00000313961|hu_mus|hu_hu_hu_mus_False|1_18 (ssRNA)
RNA: GGGAGUUCUACAGUCCGACGAUCUGCUACAAAGGAUGUAACUCAACUCACAGGGCAACUUUUGGAAGCCUGACCAGAUGACUACUUGAUUAGCUCCUUAUAAAAUUCAGAGCGCACAAAGCGAGGCAGAGAAUCCUUUUCCAUCAACAGAGGAUUGAGCAUCA
B19: chr16:45382771:45382772:-_ENSMUSG00000022661_ENSMUST00000163230|mus_mus|mus_mus_mus_hu_True|18_88 (ssRNA)
RNA: B4 RNA with C50U
B20: chr18:56819859:56819860:+_ENSG00000166562_ENST00000588875|hu_mus|hu_hu_hu_mus_True|38_38 (ssRNA)
RNA: GGGAGUUCUACAGUCCGACGAUCAACCUUGAUUACUCUGUGAACUAUCGGAAUGUCUCUUCCUUCAACCUUAAAAACAACUAUUUCACCAGCUCUGAUUGGGUCUUCCCGGAAAUUCGUGAGGAACAGCAGAUCUCCUCUGUGCAACAGAGGAUUGAGCAUCA
B21: 78791426_78796734_1209_CDS_ENSMUSG00000033088_ENSMUST00000109689|mouse|control|control (ssRNA)
RNA: GGGAGUUCUACAGUCCGACGAUCACUGCCAGAAUUCUCCUUCCUCUGGCCUGCUGUGUCUCCUCGGGCUGGGGACCUGGUGGCCUUUCGAGCACUGUCAGCUCUCAGUCCCUCCUGAGGCCUCCUUGGGAUCAUCUCUGUGAGCAACAGAGGAUUGAGCAUCA
B22: chr7:141450121:141450122:+_ENSG00000106028_ENST00000265304|hu_mus|hu_hu_hu_mus_True|28_98 (ssRNA)
RNA: GGGAGUUCUACAGUCCGACGAUCUCAUCCGUUCUAUUCCUUCUCUUUUGUCUGGUCACUCAGAAAUAUAAUGUUAUCAGCUAUGAUUGUUGUUGCUUGCCGCCUCACAUUAUUUUUAUCCAUGUACUCGCCAUAGUCCACUUUCAACAGAGGAUUGAGCAUCA

Target: T1, UNK ZnF1-3 (human, UniProt Q9C0B0 31-174)
T1 sequence: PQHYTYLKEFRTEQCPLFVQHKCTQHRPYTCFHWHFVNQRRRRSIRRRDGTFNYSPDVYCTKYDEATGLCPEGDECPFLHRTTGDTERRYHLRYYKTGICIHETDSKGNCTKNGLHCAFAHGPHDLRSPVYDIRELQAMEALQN
Test: nsRBNS (natural sequence RNA bind-n-seq); RBNS binding buffer (assumed for nsRBNS): 25 mM Tris pH 7.5, 150 mM KCl, 3 mM MgCl2, 0.01% Triton X-100, 500 ug/ml BSA, 20 U/ml SUPERase-In, 4 C; UNK is unkempt and MSI1 is Musashi-1; names of the RNAs are library labels; protein concentration not given here; high values mean tight binding

Point of comparison: B3, binding signal 1.66 enrichment R. Against it:
- B1 — lower, 0.468 enrichment R
- B2 — lower, 0.876 enrichment R
- B4 — higher, 5.7 enrichment R
- B5 — higher, 7.97 enrichment R
- B6 — higher, 5.27 enrichment R
- B7 — higher, 5.66 enrichment R
- B8 — higher, 2.42 enrichment R
- B9 — higher, 3.57 enrichment R
- B10 — lower, 1.47 enrichment R
- B11 — lower, 1.22 enrichment R
- B12 — lower, 0.775 enrichment R
- B13 — lower, 1.63 enrichment R
- B14 — lower, 0.745 enrichment R
- B15 — lower, 0.637 enrichment R
- B16 — lower, 0.682 enrichment R
- B17 — lower, 0.995 enrichment R
- B18 — lower, 1.28 enrichment R
- B19 — higher, 4.85 enrichment R
- B20 — lower, 0.808 enrichment R
- B21 — lower, 0.647 enrichment R
- B22 — lower, 0.444 enrichment R
